NPC1 promoter act – qHTS Assay for NPC1 Promoter Activators. 320,000 tested, 2.4% active. Huh7 NPC1 promoter luciferase reporter, 24 h. Potency, µM (titrated, usually from 9.22 µM), for inactives: at the top dose activation, usual class: activators; note: % of control where 0% means no effect; nearly all actives have a fitted effect of over 60% in size
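Readout is luciferase luminescence, reflecting NPC1 promoter activation in stably transfected Huh7 cells after 24 h compound exposure at 37 °C in reduced-serum medium with 10% FBS.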
Rab9 prom act – qHTS Assay for Rab9 Promoter Activators; Potency, µM (titrated, usually from 9.22 µM), for inactives: at the top dose activation, negative = inhibition, usual class: activators; 320,000 tested, 2.8% active; Huh7 Rab9 promoter-luciferase reporter, luminescence, 24 h; note: % of control where 0% means no effect; nearly all actives have a fitted effect of over 60% in size
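Stable Rab9-luc Huh7, 1500 cells/well, 2 h settle; cmpd in DMSO, 24 h, 37 °C/5% CO2; luciferase reagent 10 min RT; luminescence.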
SMN2 splice up – qHTS Assay for Enhancers of SMN2 Splice Variant Expression; HEK293 SMN2-luciferase splicing reporter, luminescence, 30-36 h; Potency, µM (doses to about 46.1 µM), for inactives: top-dose activity change, positive = activation, usual class: activators; 210,000 tested, 2.8% active; AID 1458, 2008; note: % of control where 0% means no effect; nearly all actives have a fitted effect of over 55% in size
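HEK293 cells carry an SMN2 minigene-luciferase reporter in which exon 7 inclusion puts luciferase in frame. Cells were seeded at 2000 cells/well, attached for 10-12 hours, then exposed to compounds for 30-36 hours at 37C before ONE-Glo luminescence.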
ELG1 genotoxic – qHTS screen for small molecules that induce genotoxicity in human embryonic kidney (HEK293T) cells expressing luciferase-tagged ELG1; HEK293T ELG1-luciferase reporter, luminescence, 16 h; Potency, µM (top dose mostly 46 µM), for the others: at the top dose activity change, positive = activation, most hits filed as activators; 330,000 tested, 1.3% active; AID 504466, 2011; note: % of control where 0% means no effect; nearly all actives have a fitted effect of over 60% in size
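DMSO vehicle served as control against compound-treated ELG1-luciferase HEK293T cells; exposure lasted 16 hr at 37 °C and 5% CO2, followed by ONE-Glo luminescence detection after 30 min.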
FLuc modulator – qHTS profiling assay for firefly luciferase inhibitor/activator using purifed enzyme and Km concentrations of substrates (counterscreen for miR-21 project); Luciferin 4-monooxygenase (Photinus pyralis), P08659; purified FLuc, Km substrates, luminescence inhibition; Potency, µM (series often up to 57.5 µM), for the others: at the top dose activity change, negative = inhibition, actives largely listed as inhibitors; 360,000 tested, 6.9% active;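 note: plate controls were vehicle for no effect and reference inhibitor for full effect; nearly all actives have a fitted effect of over 55% in size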
Target sequence (P08659 whole entry, looked up): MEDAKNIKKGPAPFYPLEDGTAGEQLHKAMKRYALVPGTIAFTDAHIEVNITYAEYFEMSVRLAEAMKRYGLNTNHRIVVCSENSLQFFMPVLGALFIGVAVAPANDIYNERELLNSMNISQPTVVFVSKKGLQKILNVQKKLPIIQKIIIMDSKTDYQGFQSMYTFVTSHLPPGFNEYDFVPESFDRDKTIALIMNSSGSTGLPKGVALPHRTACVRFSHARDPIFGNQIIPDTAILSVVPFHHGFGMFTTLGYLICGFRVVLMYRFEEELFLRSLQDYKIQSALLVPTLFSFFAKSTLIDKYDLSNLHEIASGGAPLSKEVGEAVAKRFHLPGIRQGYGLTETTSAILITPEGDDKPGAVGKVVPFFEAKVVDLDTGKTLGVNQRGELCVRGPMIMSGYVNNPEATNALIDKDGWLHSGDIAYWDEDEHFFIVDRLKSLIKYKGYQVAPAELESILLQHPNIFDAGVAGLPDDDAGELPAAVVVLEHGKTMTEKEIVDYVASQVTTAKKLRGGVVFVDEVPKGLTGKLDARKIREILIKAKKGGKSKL
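Biochemical qHTS of compounds, final roughly 60 µM downward over six points, against 10 nM purified firefly luciferase using Km concentrations of substrates (10 uM D-luciferin, 10 uM ATP) in Tris acetate pH 7.5 buffer; luminescence output.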
* = called active by the depositor; ? = inconclusive; · = not tested or not shown; [ ] = dose if it differs, or a comment. Rows were chosen to be rich in hits. Some 7.5% of all compounds tested hit in one or more screens of this group. Calls come from the whole dose curve; as a rule, active = well fitted curve in the direction sought with a large enough effect; inconclusive = small, poorly fitted or top-dose-only effect, or another doubt; inactive = no such curve, though single readings can be large; an effect the other way counts as inactive or inconclusive. Potency is the fitted concentration of half-maximal effect.

SMILES | NPC1 promoter act | Rab9 prom act | SMN2 splice up | ELG1 genotoxic | FLuc modulator
O=C(N/N=C/c1ccc2c(c1)OCO2)c1cc2ccccc2o1 | 10% | 2% | · | 7% | ?
O=C(Nc1cccc(Cl)c1)N1CCc2ccccc2C1 | 2.8µM* | 3.2µM* | · | ? | 9.5µM*
N#Cc1cccc(NC(=O)Nc2cccs2)c1 | 19% | 15% | -18% | -1% | 15µM*
COc1ccc(CNc2nc3ccccc3n2C(C)C)c(O)c1 | -5% | 4% | · | -6% | ?
Cc1cc(C2=NNC(=NC3CC3)SC2)c(C)n1-c1ccccc1F | -24% | -37% | -93% | -11% | 0.21µM*
Cc1cc(C)nc(NC(=O)c2ccc3c(c2)OCO3)c1 | 18% | 17% | 7% | 14% | 17µM*
O=C(NC1=NCCS1)c1ccc(Br)s1 | 3.5µM* | 3.5µM* | 11µM* | 7.3µM* | 7.6µM*
CCCCn1c(C(C)NC(=O)c2ccccc2)nc2ccccc21 (stereo not given) | · | · | 6% | · | -6%
CCn1nnc2cc(C(=O)Nc3cc(OC)cc(OC)c3)ccc21 | 13% | 24% | · | ? | 17µM*
CSc1nc2ccc3nc(NC(=O)c4cccs4)sc3c2s1 | 3.2µM* | 4µM* | 7% | ? | 2.1µM*
O=C1NC(c2ccccc2)=C(c2ccccc2)C1=O | -1% | -2% | 0% | 0% | 0%
Brc1cc2ccccc2[n+](Cc2ccccc2)c1 | -3% | -16% | · | 7% | -13%
CCN1CCN(CCCNC(=O)C2CCCN(c3nc4c(C)cc(C)cc4s3)C2)CC1 (stereo not given) | 17% | 3% | · | ? | 17µM*
O=C(Nc1ccc(NC(=O)C2CC2)cc1)c1ccco1 | 3.2µM* | 1.8µM* | · | 13µM* | 19µM*
N#CC1=C(N)Oc2c(ccc3ccccc23)C1c1ccsc1 (stereo not given) | -5% | -23% | -29% | 15µM* | ?
O=C(NCC1CCCN1S(=O)(=O)c1cccs1)c1c(F)cccc1F (stereo not given) | 0% | -3% | · | 1% | -1%
Cc1c(C(C)(C)C)sc(=NC(=O)c2ccccc2O)n1C | 2.8µM* | 1µM* | · | ? | 0.95µM*
CSc1ccc(S(=O)(=O)N2CCCC2)cc1 | -4% | 1% | 2% | 3% | 2%
CCOc1cc(C)c(Cl)cc1S(=O)(=O)NCc1ccc2c(c1)OCO2 | -10% | -3% | -11% | -5% | -1%
Cc1cc(C2=NNC(=NCCc3ccccc3)SC2)c(C)n1CC1CCCO1 (stereo not given) | 30% | ? | -37% | 8% | 15µM*
O=C(Nc1ccc(-c2nc3ccccc3s2)cc1)C1=COCCO1 | 0.089µM* | 0.4µM* | -27% | 0.26µM* | 0.11µM*
CCN1CCN(Cc2ccc(NC(=O)Nc3cccs3)cc2)CC1 | 1µM* | 4µM* | ? | ? | 4.8µM*
COc1ccc(Nc2cc(C)c3ccccc3n2)cc1 | 28% | ? | ? | ? | 13µM*
COC(=O)c1sccc1NC(=S)Nc1ccc(F)cc1 | 1% | 0% | 17% | 0% | 0%
N#C/C(=C\c1ccc(O)cc1)C(=O)N1CCCC1 | -3% | -1% | · | 4% | -12%
SMILES | NPC1 promoter act | Rab9 prom act | SMN2 splice up | ELG1 genotoxic | FLuc modulator
Cc1csc(=O)n1CCC(=O)OCC(=O)NNC(=O)c1ccccc1 | 0% | 2% | · | 0% | 3%
O=C(NCCCN1CCCC1=O)c1ccc(NS(=O)(=O)c2ccccc2)cc1 | -1% | -2% | · | -4% | -1%
N=c1cc(C2(O)CCCCC2)n2c(nc3ccccc32)s1 | 0.28µM* | 0.28µM* | -11% | 0.58µM* | 0.67µM*
Cc1ccccc1Nc1c(-c2ccc(Br)o2)nc2ccc(Cl)cn12 | · | · | 5% | · | ?
CCOc1ccc(OCc2ccc(C(=O)N3CCOCC3)cc2)cc1 | 29% | 30% | -10% | 5% | ?
C=CCC(c1ccccc1F)N(CCN1CCOCC1)C(=O)Nc1cccc(Cl)c1 (stereo not given) | -2% | -2% | 0% | -6% | 1%
CCOC(=O)C1(C)C=C(Nc2ccccc2)C(=O)N1c1ccccc1 (stereo not given) | -8% | -9% | · | 2% | -3%
CN1c2ccccc2Oc2nnc(Cl)cc21 | -9% | 2% | -9% | 5% | 3%
CCCC[C@@H](CNC)NC[C@H](Cc1ccc(O)cc1)NCCc1ccc(OCC)cc1 | 1% | -4% | · | -1% | -1%
Fc1ccc(C2=Nn3c(nnc3-c3n[nH]c4c3CCC4)SC2)cc1 | -2% | -4% | 20µM* | 18µM* | 1%
Cc1cc(N2CCCC2)nc2ccccc12 | -2% | -4% | -10% | -4% | 2%
Cc1ccc(S(=O)(=O)N2CCN(C(=O)c3c(-c4ccccc4)noc3C)CC2)c(C)c1 | -4% | 0% | · | -4% | 2%
CCCn1c(SCc2nc3ccccc3s2)n[nH]c1=O | 20% | 3.5µM* | ? | 18µM* | 5.4µM*
O=C(O)c1ccc(NS(=O)(=O)c2ccc3c(c2)C2C=CCC2C(c2ccccc2F)N3)cc1 (stereo not given) | -4% | -5% | · | -3% | ?
Nc1cccc(-c2nc3ccccc3s2)c1 | 3.2µM* | 4µM* | 57% | 3.7µM* | 1.2µM*
Cc1noc(C)c1COc1cccc(C(=O)Nc2ccc3c(c2)OCO3)c1 | 5% | 17% | 26% | 25% | ?
O=c1c2ccccc2ncn1CCCOc1ccccc1[N+](=O)[O-] | 4µM* | 3.5µM* | · | ? | 15µM*
COc1cc(C(=O)NCc2ccc(-c3nc4ccccc4s3)cc2)cc(OC)c1OC | 23% | ? | 18µM* | ? | 0.6µM*
Cc1sc(NC(=O)C2CCCO2)c(C#N)c1C (stereo not given) | 8% | 14% | · | ? | -12%
Cn1c(/C=N/Nc2nc3ccccc3[nH]2)nc2ccccc21 | ? | 3.5µM* | 4µM* | 1.2µM* | 1.5µM*
Cc1cc(C)cc(NC(=O)Nc2ccc3ccccc3n2)c1 | 1% | -1% | · | 1% | 4%
COc1ccc2c(c1)c(=O)oc1c(C)c(OCc3ccc(C(=O)O)cc3)ccc12 | -5% | 7% | · | 3% | 24µM*
